# Experimental data published in PubChem BioAssay AID1159580 (chemical genetic matrix, 2015).
# Values joined by “and” are separate entries in the source; they are usually repeats but may differ in a detail not shown here. Identical values can stand only once. The campaign covered roughly 5,500 compounds. About 2,000 (36%) were called active. Roughly 18% stayed inconclusive and do not appear here. No stated cut-off is given here; in the data, active means normalized growth mostly below about 0.91 (no sharp cut-off); inconclusive means no clear call, values can overlap the other calls; inactive means mostly above about 0.92. Some of the results follow. Some compounds were tested as several samples or in several runs, with calls that do not always agree.
# Test: chemical genetic growth profiling, strain panel (AID 1159580);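 further: tested at 20 µM; growth read once vehicle control cultures reached saturation at 30 °C; 1 = growth at the plate median or of vehicle wells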
# Settings: growth OD
compound,measurement,setting,value
O=c1c2ccccc2[se]n1-c1ccccc1,normalized growth,"S. cerevisiae deletion strains, locus YJR075W, strain HOC1, stronger effect = lower value",0.0678 (active)
same,normalized growth,"S. cerevisiae deletion strains, locus YKL068W, stronger effect = lower value",0.0623 (active)
same,normalized growth,"S. cerevisiae deletion strains, locus YKL085W, strain MDH1 (second series), stronger effect = lower value",0.0549 (active)
same,normalized growth,"S. cerevisiae deletion strains, locus YKL085W, strain MDH1, stronger effect = lower value",0.0549 (active)
same,normalized growth,"S. cerevisiae deletion strains, locus YKL160W, strain elf1, stronger effect = lower value",0.0672 (active)
same,normalized growth,"S. cerevisiae deletion strains, locus YKL190W, strain CNB1, stronger effect = lower value",0.0495 (active)
same,normalized growth,"S. cerevisiae deletion strains, locus YKR001C, strain vps1, stronger effect = lower value",0.064 (active)
same,normalized growth,"S. cerevisiae deletion strains, locus YKR026C, strain gcn3, stronger effect = lower value",0.0615 (active)
same,normalized growth,"S. cerevisiae deletion strains, locus YKR091W, strain srl3, stronger effect = lower value",0.0622 (active)
same,normalized growth,"S. cerevisiae deletion strains, locus YLL001W, strain dnm1, stronger effect = lower value",0.0729 (active)
same,normalized growth,"S. cerevisiae deletion strains, locus YLL026W, stronger effect = lower value",0.0595 (active)
same,normalized growth,"S. cerevisiae deletion strains, locus YLL041C, strain sdh2, stronger effect = lower value",0.0595 (active)
same,normalized growth,"S. cerevisiae deletion strains, locus YLR027C, strain aat2, stronger effect = lower value",0.0567 (active)
same,normalized growth,"S. cerevisiae deletion strains, locus YLR039C, strain RIC1, stronger effect = lower value",0.0906 (active)
same,normalized growth,"S. cerevisiae deletion strains, locus YLR058C, strain SHM2, stronger effect = lower value",0.955 (inactive)
same,normalized growth,"S. cerevisiae deletion strains, locus YLR102C, strain apc9, stronger effect = lower value",0.0627 (active)
same,normalized growth,"S. cerevisiae deletion strains, locus YLR113W, strain HOG1, stronger effect = lower value",0.138 (active)
same,normalized growth,"S. cerevisiae deletion strains, locus YLR221C, strain rsa3, stronger effect = lower value",0.061 (active)
same,normalized growth,"S. cerevisiae deletion strains, locus YLR258W, strain gsy2, stronger effect = lower value",0.0609 (active)
same,normalized growth,"S. cerevisiae deletion strains, locus YLR262C, strain YPT6 (second series), stronger effect = lower value",0.0795 (active)
same,normalized growth,"S. cerevisiae deletion strains, locus YLR262C, strain YPT6, stronger effect = lower value",0.0981 (active)
same,normalized growth,"S. cerevisiae deletion strains, locus YLR268W, strain sec22, stronger effect = lower value",0.0733 (active)
same,normalized growth,"S. cerevisiae deletion strains, locus YLR320W, strain mms22, stronger effect = lower value",0.0819 (active)
same,normalized growth,"S. cerevisiae deletion strains, locus YLR330W, strain CHS5, stronger effect = lower value",0.0552 (active)
same,normalized growth,"S. cerevisiae deletion strains, locus YLR342W, strain FKS1 (second series), stronger effect = lower value",0.0785 (active)
same,normalized growth,"S. cerevisiae deletion strains, locus YLR342W, strain FKS1, stronger effect = lower value",0.0773 (active)
same,normalized growth,"S. cerevisiae deletion strains, locus YLR357W, strain rsc2, stronger effect = lower value",0.117 (active)
same,normalized growth,"S. cerevisiae deletion strains, locus YLR370C, strain arc18, stronger effect = lower value",0.0623 (active)
same,normalized growth,"S. cerevisiae deletion strains, locus YLR371W, strain rom2, stronger effect = lower value",0.0624 (active)
same,normalized growth,"S. cerevisiae deletion strains, locus YLR384C, strain iki3, stronger effect = lower value",0.554 (active)
same,normalized growth,"S. cerevisiae deletion strains, locus YLR418C, strain cdc73, stronger effect = lower value",0.0967 (active)
same,normalized growth,"S. cerevisiae deletion strains, locus YML016C, strain PPZ1, stronger effect = lower value",0.0497 (active)
same,normalized growth,"S. cerevisiae deletion strains, locus YML032C, strain rad52, stronger effect = lower value",0.832 (active)
same,normalized growth,"S. cerevisiae deletion strains, locus YML120C, strain ndi1, stronger effect = lower value",0.724 (active)
same,normalized growth,"S. cerevisiae deletion strains, locus YML124C, strain tub3, stronger effect = lower value",0.0602 (active)
same,normalized growth,"S. cerevisiae deletion strains, locus YMR058W, strain fet3, stronger effect = lower value",0.062 (active)
same,normalized growth,"S. cerevisiae deletion strains, locus YMR078C, strain ctf18, stronger effect = lower value",0.0748 (active)
same,normalized growth,"S. cerevisiae deletion strains, locus YMR125W, strain sto1, stronger effect = lower value",0.0783 (active)
same,normalized growth,"S. cerevisiae deletion strains, locus YMR129W, stronger effect = lower value",0.0579 (active)
same,normalized growth,"S. cerevisiae deletion strains, locus YMR205C, strain PFK2, stronger effect = lower value",0.134 (active)
same,normalized growth,"S. cerevisiae deletion strains, locus YMR223W, strain ubp8, stronger effect = lower value",0.0699 (active)
same,normalized growth,"S. cerevisiae deletion strains, locus YMR231W, strain pep5, stronger effect = lower value",0.0661 (active)
same,normalized growth,"S. cerevisiae deletion strains, locus YMR263W, strain SAP30, stronger effect = lower value",0.065 (active)
same,normalized growth,"S. cerevisiae deletion strains, locus YMR307W, strain GAS1, stronger effect = lower value",0.116 (active) and 0.922 (inactive)
same,normalized growth,"S. cerevisiae deletion strains, locus YNL067W, strain RPL9B, stronger effect = lower value",0.0566 (active)
same,normalized growth,"S. cerevisiae deletion strains, locus YNL071W, strain lat1, stronger effect = lower value",0.0612 (active)
same,normalized growth,"S. cerevisiae deletion strains, locus YNL128W, strain TEP1, stronger effect = lower value",0.0628 (active)
same,normalized growth,"S. cerevisiae deletion strains, locus YNL153C, strain GIM3, stronger effect = lower value",0.0713 (active) and 0.0822 (active)
same,normalized growth,"S. cerevisiae deletion strains, locus YNL175C, strain NOP13, stronger effect = lower value",0.998 (inactive)
same,normalized growth,"S. cerevisiae deletion strains, locus YNL183C, strain NPR1, stronger effect = lower value",0.841 (inactive)
same,normalized growth,"S. cerevisiae deletion strains, locus YNL197C, strain WHI3, stronger effect = lower value",0.924 (inactive)
same,normalized growth,"S. cerevisiae deletion strains, locus YNL209W, strain ssb2, stronger effect = lower value",0.0633 (active)
same,normalized growth,"S. cerevisiae deletion strains, locus YNL224C, strain SQS1, stronger effect = lower value",0.826 (active)
same,normalized growth,"S. cerevisiae deletion strains, locus YNL233W, strain BNI4, stronger effect = lower value",0.0552 (active)
same,normalized growth,"S. cerevisiae deletion strains, locus YNL248C, strain rpa49, stronger effect = lower value",0.0871 (active)
same,normalized growth,"S. cerevisiae deletion strains, locus YNL250W, strain rad50, stronger effect = lower value",0.101 (active)
same,normalized growth,"S. cerevisiae deletion strains, locus YNL271C, strain bni1, stronger effect = lower value",0.0626 (active)
same,normalized growth,"S. cerevisiae deletion strains, locus YNL298W, strain CLA4, stronger effect = lower value",0.0625 (active)
same,normalized growth,"S. cerevisiae deletion strains, locus YNL307C, strain MCK1, stronger effect = lower value",0.0743 (active)
same,normalized growth,"S. cerevisiae deletion strains, locus YNL322C, strain KRE1 (second series), stronger effect = lower value",0.299 (active)
same,normalized growth,"S. cerevisiae deletion strains, locus YNL322C, strain KRE1, stronger effect = lower value",0.0495 (active) and 0.989 (inactive)
same,normalized growth,"S. cerevisiae deletion strains, locus YNR049C, strain mso1, stronger effect = lower value",0.0582 (active)
same,normalized growth,"S. cerevisiae deletion strains, locus YNR052C, strain pop2, stronger effect = lower value",0.851 (active)
same,normalized growth,"S. cerevisiae deletion strains, locus YOL006C, strain TOP1, stronger effect = lower value",0.102 (active)
same,normalized growth,"S. cerevisiae deletion strains, locus YOL012C, strain htz1",0.238 (inactive)
same,normalized growth,"S. cerevisiae deletion strains, locus YOL147C, strain pex11, stronger effect = lower value",1.01 (inactive)
same,normalized growth,"S. cerevisiae deletion strains, locus YOR001W, strain rrp6, stronger effect = lower value",0.459 (active)
same,normalized growth,"S. cerevisiae deletion strains, locus YOR061W, strain CKA2, stronger effect = lower value",0.0469 (active)
same,normalized growth,"S. cerevisiae deletion strains, locus YOR069W, strain VPS5, stronger effect = lower value",0.0489 (active)
same,normalized growth,"S. cerevisiae deletion strains, locus YOR070C, strain gyp1, stronger effect = lower value",0.0603 (active)
same,normalized growth,"S. cerevisiae deletion strains, locus YOR080W, strain dia2, stronger effect = lower value",0.803 (active)
same,normalized growth,"S. cerevisiae deletion strains, locus YOR083W, strain WHI5 (second series), stronger effect = lower value",0.0766 (active)
same,normalized growth,"S. cerevisiae deletion strains, locus YOR083W, strain WHI5, stronger effect = lower value",0.0645 (active)
same,normalized growth,"S. cerevisiae deletion strains, locus YOR106W, strain vam3, stronger effect = lower value",0.0667 (active)
same,normalized growth,"S. cerevisiae deletion strains, locus YOR136W, strain idh2, stronger effect = lower value",0.0722 (active)
same,normalized growth,"S. cerevisiae deletion strains, locus YOR144C, strain elg1, stronger effect = lower value",1.01 (inactive)
same,normalized growth,"S. cerevisiae deletion strains, locus YOR184W, strain ser1, stronger effect = lower value",0.0757 (active)
same,normalized growth,"S. cerevisiae deletion strains, locus YOR231W, strain MKK1, stronger effect = lower value",0.118 (active)
same,normalized growth,"S. cerevisiae deletion strains, locus YOR265W, strain rbl2, stronger effect = lower value",0.0602 (active)
same,normalized growth,"S. cerevisiae deletion strains, locus YOR270C, strain vph1, stronger effect = lower value",0.103 (active)
same,normalized growth,"S. cerevisiae deletion strains, locus YOR290C, strain snf2, stronger effect = lower value",0.888 (inactive)
same,normalized growth,"S. cerevisiae deletion strains, locus YOR316C, strain cot1, stronger effect = lower value",0.063 (active)
same,normalized growth,"S. cerevisiae deletion strains, locus YPL051W, strain arl3, stronger effect = lower value",0.0663 (active)
same,normalized growth,"S. cerevisiae deletion strains, locus YPL055C, strain LGE1, stronger effect = lower value",0.0731 (active)
same,normalized growth,"S. cerevisiae deletion strains, locus YPL078C, strain atp4, stronger effect = lower value",0.707 (active)
same,normalized growth,"S. cerevisiae deletion strains, locus YPL106C, strain sse1, stronger effect = lower value",0.105 (active)
same,normalized growth,"S. cerevisiae deletion strains, locus YPL240C, strain hsp82, stronger effect = lower value",0.0588 (active)
same,normalized growth,"S. cerevisiae deletion strains, locus YPL241C, strain CIN2, stronger effect = lower value",0.0501 (active) and 0.992 (inactive)
same,normalized growth,"S. cerevisiae deletion strains, locus YPL256C, strain CLN2, stronger effect = lower value",0.113 (active)
same,normalized growth,"S. cerevisiae deletion strains, locus YPR119W, strain clb2, stronger effect = lower value",0.0638 (active)
same,normalized growth,"S. cerevisiae deletion strains, locus YPR141C, strain kar3, stronger effect = lower value",0.0669 (active)
same,normalized growth,"S. cerevisiae deletion strains, locus YPR163C, strain tif3, stronger effect = lower value",0.0717 (active)
same,normalized growth,"S. cerevisiae deletion strains, locus YPR167C, strain met16, stronger effect = lower value",0.0625 (active)
same,normalized growth,"S. cerevisiae deletion strains, strain wtn01, stronger effect = lower value",0.0617 (active)
same,normalized growth,"S. cerevisiae strains, strain wild type, stronger effect = lower value",0.0481 (active)
